Potency data for 16 compounds are collected here from PubChem BioAssay AID1845226 (National Center for Advancing Translational Sciences (NCATS), 2023).

Results filed as inconclusive are left out. Entries that show only a call come without a potency. The source made the active and inactive calls. Calls follow the shape of the dose curve; as a rule, active = well fitted inhibition curve with a large enough effect; inconclusive = small, poorly fitted or top-dose-only effect; inactive = no such curve, though single readings can be large or run the other way.
Potency is read from the fitted curve at half-maximal effect.

The experiment is described as follows: Confirmatory fluorescence-based thiol-reactive (MSTI) qHTS assay for identification of artifact compounds. Particulars: MSTI thiol-reactivity probe, 1 h; series mostly up to 39.2 µM. In a few lines:
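Compounds, dosed in qHTS format, were mixed with 4 uM MSTI probe in 1X PBS pH 7.4 containing 2% DMSO. After 1 hour at room temperature in the dark, fluorescence was measured.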
Consider `CCOC(=O)c1sc2cccc(F)c2c1S(=O)(=O)NCc1ccccc1Cl`, for which the Potency result was “inactive”.

As for `COc1cc(NC(=O)c2ccc(C)cc2)ccc1NC(=O)c1cc2ccccc2o1`, the Potency result is “inactive”.

`CCOC(=O)c1c(C)c(C(=O)NCc2ccc(Cl)cc2)c(C)n1CC`: the Potency entry is “inactive”.

As for `CC(C)=CCC/C(C)=C/C=O`, the Potency result was “inactive”.

For the compound `CCN(CC)c1ccc(-c2nc(-c3ccccn3)no2)cc1[N+](=O)[O-]`, the Potency result was “inactive”.

As for `COc1ccc(-c2cc3ccc(O)c(CN4CCOCC4)c3oc2=O)cc1OC`, the Potency result is “inactive”.

In the case of `O=C(NCCN1CCCCC1)c1ccc(Cn2c(SCc3ccc(F)cc3)nc3cccnc32)cc1`, the Potency result was “inactive”.

For `O=C(Cn1cc(SCc2ccccc2F)c2ccccc21)N1CCCCC1`, the Potency entry is “inactive”.

Regarding `Ic1ccc(Nc2nc(NCCN3CCOCC3)nc(N3CCOCC3)n2)cc1`, the Potency result was “inactive”.

For `O=S(=O)(O)c1ccc(N=Nc2c(O)ccc3cc(S(=O)(=O)O)ccc23)cc1`, the Potency was 6.12 µM (active).

Consider `Cc1ccc(Cn2cc(CCC(=O)NC3CCCCC3)c3ccccc32)cc1`, for which the Potency entry was “inactive”.

For `O=C(COCc1cc(-c2cccs2)on1)NCc1ccc(Cl)cc1`, the Potency entry is “inactive”.

`Cc1cc(C)cc(NC(=O)CSc2oc(-c3cccs3)nc2S(=O)(=O)c2ccccc2)c1`: the Potency result is “inactive”.

As to `Cc1c(C(=O)OCCOc2ccccc2)[nH]c2c1C(=O)CC(c1ccccc1)C2` (stereo unspecified), the Potency entry was “inactive”.

For the compound `Cc1ccc(NC(=O)NCC2CCN(Cc3cccc(Cl)c3)CC2)cc1Cl`, the Potency result is “inactive”.

`Cc1c(O)cc(O)c2c(=O)c(-c3ccc(O)cc3)coc12`: the Potency result was “inactive”.
